KB-3-1 cytotox: qHTS assay for MDR1-selective chemotherapeutics: Primary screen using the parental adenocarcinoma cell KB-3-1 | KB-3-1 viability, CellTiter-Glo ATP luminescence, 72 h | Potency, µM (top dose mostly 46.1 µM), usual class: cytotoxic | actives 1.4% (n = 400,000) | AID 1347075, 2019; further: nearly all actives have a fitted effect of over 60% in size
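Parental KB-3-1 viability, qHTS format: 72 h compound exposure, 37 °C; CellTiter-Glo; media-only wells and DMSO plates as controls; concentration-effect fits on corrected data.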
KB-V1 cytotox: qHTS assay for MDR1-selective chemotherapeutics: Primary screen using the drug-selected MDR subline cells KB-V1; KB-V1 MDR cells viability, CellTiter-Glo, 72 h; Potency, µM (series often up to 46.1 µM), hits mostly cytotoxic; actives 3.4% (n = 400,000); further: nearly all actives have a fitted effect of over 60% in size
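Potencies derive from concentration-effect curves fitted to normalized luminescence (CellTiter-Glo) of KB-V1 cells treated for 72 h at 37 degrees C in phenol-red-free DMEM containing 10% FBS.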
SW480 rereplic: A quantitative high throughput screen for small molecules that induce DNA re-replication in SW480 colon adenocarcinoma cells. SW480 DNA re-replication, Hoechst DNA content imaging, 48 h. Potency, µM (highest dose often 46.1 µM), actives largely listed as activators. actives 1.8% (n = 340,000); further: nearly all actives have a fitted effect of over 55% in size
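Treated cells incubate 48 hr (37 C, 5% CO2), are stained 40 min with Hoechst, and nuclear fluorescence is enumerated; a rise in nuclei with high DNA signal marks re-replication.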
MCF10A rereplic: A quantitative high throughput screen for small molecules that induce DNA re-replication in MCF 10a normal breast cells; actives 2.9% (n = 350,000); Potency, µM (highest dose often 46.1 µM), actives largely listed as activators; MCF 10A DNA re-replication, Hoechst nuclear intensity, 48 h; AID 624296, 2012; further: nearly all actives have a fitted effect of over 50% in size
IL1B secr inh: qHTS for Inhibitors of Inflammasome Signaling: IL-1-beta AlphaLISA Primary Screen. THP-1 LPS/ATP IL-1B secretion, AlphaLISA, 16 h; hits give low values. activity change, % at 57.5 µM. AID 743279, 2014. actives 4.7% (n = 360,000); in the data active means activity change below about -50%; inconclusive means mostly about -30% to -49%
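THP-1 cells pretreated 1 hr with compounds (up to 57.5 uM final), then stimulated with LPS (250 ng/mL final) plus ATP (1.25 mM final); secreted IL-1B measured by AlphaLISA after 16 hr, decreased signal indicating inhibition.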
A number is an active result; 0 = inactive; ? = inconclusive; - = no result shown. In the library only some 9.9% were active in any assay of this set; here they are far more common. Unless noted, the call rests on the fitted dose curve; in most records, active means well fitted curve in the direction sought with a large enough effect; inconclusive means small, poorly fitted or top-dose-only effect, or another doubt; inactive means no such curve, though single readings can be large; an effect the other way counts as inactive or inconclusive.

SMILES	KB-3-1 cytotox	KB-V1 cytotox	SW480 rereplic	MCF10A rereplic	IL1B secr inh
COCc1cc(S(=O)c2ccc(Cl)cc2)nc(C)n1 (stereo not drawn)	0	0	?	15µM	0
CN(C)CCNc1ncnc2oc(-c3ccccc3)c(-c3ccccc3)c12	0	0	?	?	-70
Cn1nnnc1SCC(=O)N1c2ccccc2Sc2ccccc21	0	0	0	0	0
CCCCCCCCCCCNC(=O)c1ccoc1C	0	0	0	26µM	0
COc1cccc(-c2sc3ccc(OC)cc3c2-c2ccc(OCCN(C)C)cc2)c1	?	?	0	?	-62.0
COc1ccc(N(CC(=O)N2CCc3ccccc32)S(=O)(=O)c2c(C)n[nH]c2C)cc1	0	0	0	0	-54
Cc1ccc(C(=O)/C=C/C(=O)c2ccc(C)cc2)cc1	0	0	0	3.7µM	-71
Cc1ccc(CN2CCN(C3CCN(S(=O)(=O)N(C)C)CC3)C(=O)C2=O)cc1	0	0	-	-	-
COc1ccc(N2C(=O)C(Cl)=C(Oc3cccc(OC)c3)C2=O)cc1	0	0	0	0	-102
Cc1cccn2cc(-c3ccc(S(=O)(=O)N4CCCCC4)cc3)nc12	0	0	0	0	0
CCCCN1C(=O)c2ccc(C(=O)Nc3ccc(C)c(S(=O)(=O)N(C)C)c3)cc2C1=O	?	12µM	0	0	0
O=c1cc(-c2ccccc2)c2cc(Cl)c3c(c2o1)CN(Cc1ccccc1)CO3	0	0	-	-	-
CN(Cc1cnc2nc(N)nc(N)c2n1)c1ccc(C(=O)NC(CCC(=O)O)C(=O)O)cc1 (stereo not drawn)	0.0052µM	?	0	0	0
Cc1ccc(C)c(NC(=O)COC(=O)CC2CC3CCC2C3)c1 (stereo not drawn)	0	0	0	0	0
Cc1ccc(C(=O)Nc2ccccc2N2CCN(C(=O)C(C)C)CC2)cc1	0	?	0	0	0
O=C(COc1ccc([N+](=O)[O-])cc1)N/N=C/c1cc([N+](=O)[O-])ccc1N1CCOCC1	0	16µM	0	0	?
C=C1C(=O)[C@]23C[C@H]1CC[C@H]2[C@]1(C)[C@@H](O)CC[C@@](C)(C(=O)O)[C@H]1C[C@@H]3O	0	0	-	-	-75
CCCCc1c(C)c(C#N)c2nc3ccccc3n2c1NCCN(C)C	0	0	?	23µM	0
COc1ccc(CNC(=S)Nc2ccc3nc(N4CCN(C)CC4)cc(C)c3c2)cc1	0	0	0	?	-101
CCCn1c(NCc2ccco2)nc2c1c(=O)n(C)c(=O)n2C	?	15µM	0	0	0
CC(C)(C)OC(=O)N1CCC(c2nnc(SCc3ccccc3Cl)o2)CC1	0	9.2µM	-	-	-
COc1ccc2c(CNCc3cccs3)c(C(=O)O)n(Cc3cccc(F)c3)c2c1	0	0	-	-	-
CN(C)CCCN(C(=O)c1ccc(S(=O)(=O)N(C)C)cc1)c1nc2cc3c(cc2s1)OCO3	0	0	0	0	0
CCc1ccc(C2CC(=O)NC(NC(=O)c3ccc(C(C)(C)C)cc3)=N2)cc1 (stereo not drawn)	0	0	-	-	-
CN1CCC(N(C)C(=O)c2cc(S(=O)(=O)N(C)c3ccccc3)ccc2Cl)CC1	0	0	0	0	0
SMILES	KB-3-1 cytotox	KB-V1 cytotox	SW480 rereplic	MCF10A rereplic	IL1B secr inh
O=C(NCCN1CCOCC1)c1cc(-c2ccc(Cl)c(Cl)c2)on1	0	0	0	0	0
C=CCOc1cccc(C(=O)/C=C2/C(=O)Nc3ccccc32)c1	?	0	?	5.8µM	?
CCCCOCCCNC(=O)C[C@@H]1C[C@@]2(C(=O)OCC)CCC=C2N(Cc2cccc3ccccc23)C1=O	0	0	-	-	-67
COc1ccc(N2CCN(C(=O)C3CCN(C(=O)c4cccc(Cl)c4)CC3)CC2)cc1	0	0	0	?	0
CCOC(=O)CCn1nc(-c2ccc(Cl)cc2)cc1N	21µM	?	0	0	0
Cn1c(SCC(=O)N/N=C/c2cc([N+](=O)[O-])ccc2O)nnc1-c1ccccc1	?	0	?	0	0
Cc1ccc2c(c1)-c1cc(C)ccc1C2=O	0	0	0	0	0
CC(C)CCn1c(O)c(N=NC(=O)c2ccco2)c2ccccc21	0	13µM	0	0	0
O=C1COc2ccc(-c3csc(=Nc4ccc(OC(F)F)cc4)n3CC3CCCO3)cc2N1 (stereo not drawn)	?	2.9µM	?	16µM	-65
Cc1cc(C)n2nc(SCC(=O)Nc3ccccc3)nc2n1	0	?	0	0	0
Cc1ccc(C)c(S(=O)(=O)N2CCN(C(=O)Cc3ccccc3)CC2)c1	0	0	0	0	0
Cc1ccc(S(=O)(=O)N2CCCCC2)cc1NC(=O)CNC(C)c1ccc(Cl)c(Cl)c1 (stereo not drawn)	15µM	0	0	0	-63
CCn1cc2nc(SCc3cccc(C(F)(F)F)c3)n(Cc3ccc(OC)cc3)c(=O)c2n1	0	18.4µM	-	-	-
Cc1ccc(C2CC(=O)N(Cc3ccccc3)c3c2c(C)nn3-c2nc(C)cc(C)n2)cc1 (stereo not drawn)	0	0	-	-	-
Cc1cnccc1CNC(=O)CC1C(=O)NCCN1CC(C)(C)C (stereo not drawn)	0	0	0	0	0
O=C(NC1CCCCC1)C(C1CC1)n1c(=O)c(-c2cc3ccccc3[nH]2)nc2ccccc21 (stereo not drawn)	?	23µM	-	-	0
CC1Cc2ccccc2N1C(=O)CSc1ccccc1 (stereo not drawn)	0	16.4µM	0	0	0
CCNC(=S)N/N=C/c1cccc(OCc2c(F)cccc2Cl)c1	?	20.6µM	0	?	0
O=C(Cn1ncc2c3ccccc3n(Cc3ccccc3)c2c1=O)NCc1ccccc1	0	0	-	-	-
CCOc1ccccc1NC(=O)CC(O)(C(F)(F)F)C(F)(F)F	0	0	0	0	0
O=C(Nc1ccn(Cc2c(F)c(F)cc(F)c2F)n1)c1ccc(COc2ccccc2Cl)cc1	0	0	0	?	0
N=c1n(CC(=O)c2ccc([N+](=O)[O-])cc2)c2ccccc2n1Cc1ccccc1Cl	?	?	0	0	-59.9
Cc1cc2nc(-c3cccc(Br)c3)c(Cc3ccccc3)n2c(C)c1Br	0	0	-	-	0
COc1ccc(C2=NOC(COc3ccc4c(C)cc(=O)oc4c3)C2)c(OC)c1 (stereo not drawn)	5.8µM	14.6µM	11.6µM	25.9µM	0
CC1CCc2c(nc3sc4c(c3c2N)CCCC4)C1 (stereo not drawn)	0	?	0	?	-91
CCCn1nc(NC(=O)COC)c2cc3cc(C)ccc3nc21	0	0	0	0	0
COc1ccc(C2/C(=C(/O)c3ccc(C)cc3)C(=O)C(=O)N2C)c(OC)c1 (stereo not drawn)	0	?	0	0	0
Cc1csc(=O)n1CC(=O)Nc1ccc(Cl)c(Cl)c1	0	0	0	0	0
